High-throughput results (PubChem BioAssay)
FadD28 FP inh: inhibitors of FadD28 bisubstrate probe binding, primary screen, biochemical, fluorescence polarization, single point | Mycobacterium tuberculosis FadD28 fatty-acid-AMP ligase | inhibition, % at 12.5 µM | actives 0.22% (n = 360,000) | AID 588549, 2011; in the data active means inhibition above about 8.5%, passing the limit was not always enough
Vc quorum ag: inducers of Vibrio cholerae quorum light production without autoinducers, primary screen, BH1578 luxS cqsA deficient, single point | V. cholerae BH1578 lux reporter, luminescence, 6 h | actives 0.16% (n = 350,000) | activation, % at 18.7 µM; in the data active means activation mostly above about 9.7%, no sharp cut-off
Mtb UGM inh: M. tuberculosis UGM enzyme inhibitors, primary screen, biochemical, fluorescence polarization, single point; purified UGM, fluorescence polarization probe displacement; actives 0.06% (n = 320,000); UDP-galactopyranose mutase (Mycobacterium tuberculosis (strain ATCC 25618 / H37Rv)), …; inhibition, % at 10 µM; AID 504406, 2011; in the data active means inhibition above about 10%, passing the limit was not always enough
Target sequence (P9WIQ1 whole entry, looked up): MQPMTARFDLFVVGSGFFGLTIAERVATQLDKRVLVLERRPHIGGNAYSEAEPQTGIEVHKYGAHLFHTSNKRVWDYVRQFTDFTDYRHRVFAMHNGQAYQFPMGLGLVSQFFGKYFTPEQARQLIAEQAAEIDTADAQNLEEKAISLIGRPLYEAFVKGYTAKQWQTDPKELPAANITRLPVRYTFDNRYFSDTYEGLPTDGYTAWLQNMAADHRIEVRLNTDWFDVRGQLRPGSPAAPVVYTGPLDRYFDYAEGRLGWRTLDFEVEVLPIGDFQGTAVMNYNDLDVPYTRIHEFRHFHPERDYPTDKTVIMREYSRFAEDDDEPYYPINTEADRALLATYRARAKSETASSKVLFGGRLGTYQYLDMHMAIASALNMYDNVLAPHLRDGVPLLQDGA
Mtb betalactam: beta-lactam sensitization of Mtb H37Rv, H37Rv; AID 434955, 2010; actives 0.27% (n = 330,000); M. tuberculosis H37Rv growth with meropenem, percent inhibition; inhibition, % at 25 µM; call rule not given here;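 further: growth measured after seven days incubation then overnight dye step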
Rv3671c protease: Rv3671c serine protease inhibitors, primary screen, biochemical, fluorescence polarization, M. tuberculosis H37Rv | actives 0.048% (n = 320,000) | AID 2606, 2010 | inhibition, % at 5.96 µM | P9WHR9; in the data active means inhibition above about 38%;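 further: extracellular domain of Rv3671c used as enzyme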
MazF activator: activators of E. coli MazEF toxin-antitoxin RNase, primary screen, biochemical, fluorescence, uHTS | actives 0.32% (n = 350,000) | Endoribonuclease toxin MazF (Escherichia coli (strain K12)), P0AE70 | activation, % at 20 µM | FAM/BHQ RNA-DNA oligo cleavage fluorescence, 5 h; in the data active means activation above about 50%
Target sequence (P0AE70 whole entry, looked up): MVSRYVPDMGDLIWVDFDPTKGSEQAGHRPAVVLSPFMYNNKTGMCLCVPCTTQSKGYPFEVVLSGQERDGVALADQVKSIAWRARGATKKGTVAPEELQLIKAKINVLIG
Large screens that a line does not name were inactive. An excerpt weighted towards active compounds, which were near 0.74% of everything screened.

O=C1CNC(=O)c2cc(Cl)ccc2N1	none (no result: Mtb UGM inh, Mtb betalactam, Rv3671c protease)
O=c1[nH]cnc2scc(-c3ccc(-c4ccccc4)cc3)c12	MazF activator 83
CC(=O)Nc1ccc(NC(=O)c2ccc(NS(=O)(=O)c3cc(C(C)(C)C)cc(C)c3C)cc2)cc1	none
CC1CC(C)C(=NNC(N)=O)C(C(O)CC2CCC(=O)NC2=O)C1 (stereo not given)	none (no result: FadD28 FP inh, Mtb UGM inh, Mtb betalactam, Rv3671c protease)
c1cc(Nc2cccc3nccnc23)c2nccnc2c1	MazF activator 50.5
Cn1c(N)c(C(=O)CSc2nc(C3CC3)n(-c3ccccc3)n2)c(=O)[nH]c1=O	none
COc1ccc2oc(C(=O)OCC(=O)N(C)C3CCCCC3)c(C)c2c1	none
CCN(CCNC(=O)C1CCN(S(=O)(=O)CC)CC1)c1ccccc1	none
CCOC(=O)c1ccc(NS(=O)(=O)c2c(N)[nH]c(=O)[nH]c2=O)cc1	none
COc1ccc(CNC(=O)/C=C/c2ccc(OCCCF)cc2)cc1	none
O=C(Nc1ccc(C(O)c2ccccc2)cc1)[C@@H]1O[C@H](CO)[C@@H](O)[C@H]1O (stereo not given in full)	none (no result: Mtb UGM inh, Mtb betalactam, Rv3671c protease, MazF activator)
O=C(CC1SC(=O)NC1=O)Nc1ccc(Cl)cc1 (stereo not given)	none
O=C(O)CCCNC(=O)c1nn(Cc2ccccc2)c(=O)c2ccccc12	none (no result: FadD28 FP inh)
O=C(O)c1ccc(N/N=C/c2cn(Cc3ccc(F)cc3)c3ccccc23)cc1	FadD28 FP inh 18
O=C(CSc1nc2ccccc2c(=O)n1Cc1ccco1)Nc1cccc(O)c1	MazF activator 58.9
CC1(c2ccc(OC(F)F)cc2)NC(=O)N(CC(=O)Nc2ccc3[nH]c(=O)[nH]c3c2)C1=O (stereo not given)	FadD28 FP inh 11.8
O=C1CC=Nc2ccc([N+](=O)[O-])cc21	none (no result: Mtb UGM inh, Mtb betalactam, Rv3671c protease)
Cc1ccc(C(=O)NCCNC(=O)c2ccco2)cc1C	none
CCOc1cc(/C=C2\CCCc3c2nc2ccccc2c3C(=O)O)ccc1OC	Mtb UGM inh 44
C=CCn1c(=O)/c(=C\c2ccccn2)s/c1=C(/C#N)C(=O)NCC1CCCO1 (stereo not given)	MazF activator 264
Cc1ccc(OCCC(=O)NNC(=O)c2ccccc2F)cc1	none
COc1cc(/C=C2/C(=O)c3cccc([N+](=O)[O-])c3C2=O)c(Br)cc1O	FadD28 FP inh 10
COC1=CC(=O)C(O)=C(CCCCCCC/C=C/CCCCCCCC2=C(O)C(=O)C=C(OC)C2=O)C1=O	FadD28 FP inh 21.7
Cc1ccc(NS(=O)(=O)c2cc([N+](=O)[O-])ccc2NNC(=S)Nc2cccc(Cl)c2)c(C)c1	FadD28 FP inh 8.6
CCOC(=O)N1C2CCC(C2)N1C(=O)OCC	none (no result: Mtb UGM inh, Mtb betalactam, Rv3671c protease)
CCc1ccc(C(=O)CN2C(=O)NC3(CCOc4ccccc43)C2=O)s1 (stereo not given)	none
COc1ccc(-c2nc(C#N)c(NCc3ccc(F)cc3)o2)cc1OC	FadD28 FP inh 11.2
Cc1ccccc1/C=N/Nc1nc2ccccc2[nH]1	none
COc1ccc(C(=O)n2nc(-c3ccco3)nc2SC)cc1OC	MazF activator 109
COc1ccc(CNC(=O)C2(C)Cc3c(-c4ccc(N(C)C)cc4)ccnc3O2)cc1OC (stereo not given)	none (no result: Mtb UGM inh, Mtb betalactam, Rv3671c protease, MazF activator)
O=C(NC(c1ccc(Cl)cc1)c1cnccn1)C1CCN(Cc2cccc(C(F)(F)F)c2)CC1 (stereo not given)	none (no result: Mtb UGM inh, Mtb betalactam, Rv3671c protease, MazF activator)
CN1c2ccccc2SC2C(c3ccccc3)=NOC21 (stereo not given)	none (no result: Vc quorum ag, Mtb UGM inh, Mtb betalactam, Rv3671c protease, MazF activator)
COC(=O)Cc1[nH]n(-c2nc3ccccc3s2)c(=O)c1C(C)=O	Vc quorum ag active
O=C(c1ccco1)N1CCN(Cc2nnc(-c3cccc(Br)c3)o2)CC1	none
CC(C)(C)OC(=O)N1CC2(CCCCC2)CC1Cc1ccc(C(F)(F)F)cc1 (stereo not given)	none (no result: Mtb UGM inh, Mtb betalactam, Rv3671c protease)
CCN(CC)c1ccc2cc(C(=O)NNC(=O)c3ccc(S(=O)(=O)N4CCCCC4)cc3)c(=O)oc2c1	MazF activator 75.0
Cc1cc(C(C)(C)C)cc(S(=O)(=O)Nc2ccc(O)c(C(=O)O)c2)c1C	Mtb UGM inh 17.0 (no result: Mtb betalactam)
CCCCn1c(=O)c(C(=O)NC(C)c2ccccc2)c(O)c2ccccc21 (stereo not given)	none
Cc1ccc(C2C(C#N)=C(N)Oc3n[nH]c(-c4cccs4)c32)cc1 (stereo not given)	none
CCNC(=S)N/N=C/c1cn(Cc2ccc(F)cc2)c2ccccc12	none
O=c1c(C(c2ccc(F)cc2)c2c(O)nc3n(c2=O)CCS3)c(O)nc2n1CCS2	MazF activator 288.6
COc1cc(/C=C2\CCc3c2nc2ccccc2c3C(=O)O)cc(OC)c1OC	none
COc1cc2c(cc1OC)C1=CC(=O)C(=O)N1C(C)(C)C2	MazF activator 55
COC(=O)CCC(=O)N1CCC(Oc2cccc(C(=O)NCc3ccccn3)c2)CC1	none (no result: Mtb UGM inh, Mtb betalactam, Rv3671c protease)
COc1cc2c(C#N)c(N3CCc4ccccc4C3)nc(N)c2c(N)n1	MazF activator 62.2
O=C(NCc1cccc(F)c1)c1cccc2c1C(=O)c1ccc(N3CCC(Cc4ccccc4)CC3)cc1S2(=O)=O	Mtb UGM inh 22.0
O=C(NCc1ccc(OC(F)(F)F)cc1)c1cccc2c1C(=O)c1ccc(N3CCCCC3)cc1S2(=O)=O	Mtb UGM inh 19.9
O=Nc1c(-c2c(O)[nH]c3cc(Br)ccc23)[nH]c2ccccc12	MazF activator 55.0
CCN(C[C@H]1N[C@@](C)(C(=O)OC)[C@H]2C(=O)N(C)C(=O)[C@@H]12)C(=O)Nc1ccc(OC)cc1	none
CN(C)c1ccc(/C=N/N2CCN(c3ccccn3)CC2)cc1	none
CCn1c(SC(C)C(=O)NCC2CCCO2)nc2ccccc21 (stereo not given)	none
Nc1ccc(S(=O)(=O)c2cc(O)c3ccccc3c2O)cc1	FadD28 FP inh 9.5 (no result: Mtb UGM inh, Mtb betalactam, Rv3671c protease)
CC(=O)Nc1ccc(Nc2nc3ccccc3nc2NS(=O)(=O)c2ccc(Cl)c([N+](=O)[O-])c2)cc1	FadD28 FP inh inconclusive (no result: Mtb UGM inh, Mtb betalactam, Rv3671c protease)
NC(=O)C1=C(c2ccccc2)c2ccccc2C1=O	Vc quorum ag 42.8 (no result: Mtb UGM inh, Mtb betalactam, Rv3671c protease)
COc1cccc(NC(=O)CN2CCc3ccccc3C2)c1	none
Cc1ccc(SCC(=O)N(Cc2nc(-c3ccccc3)no2)C(C)C)cc1	Vc quorum ag 25.0
COc1ccc(-c2[nH]ncc2/C=N\NC(=O)c2ccc(Br)o2)cc1OC	none
COc1ccc(N=C2NC(=O)/C(=C/c3ccc(O)c(OC)c3)S2)cc1	FadD28 FP inh 11.9
COc1ccc(CNC(=O)C2CCN(C(=O)[C@@H](CC(C)C)NC(=O)OC(C)(C)C)CC2)cc1	Vc quorum ag 17 (no result: Mtb UGM inh, Mtb betalactam, Rv3671c protease, MazF activator)
O=C(O)c1cc(O)c2c(c1)[C@@H]([C@H]1c3cc(C(=O)O)cc(O)c3C(=O)c3c(O[C@@H]4O[C@H](CO)[C@@H](O)[C@H](O)[C@H]4O)cccc31)c1cccc(OC3O[C@H](CO)[C@@H](O)[C@H](O)[C@H]3O)c1C2=O (stereo not given in full)	FadD28 FP inh 13.7, Rv3671c protease 75.3
CCCOc1ccc(NC(=O)CC2C(=O)N(C)C(=S)N2Cc2cccs2)cc1 (stereo not given)	MazF activator 97.0
COc1ccc(NC(=O)CSc2nncn2C)cc1OC	Vc quorum ag 16.7
CN(CC(=O)Nc1ccccc1Br)c1ncnc2sccc12	MazF activator 57.3
